According to PubChem BioAssay (NCATS):
Inconclusive results are not listed. Activity calls are given as the source filed them. Unless noted, calls come from the whole dose curve; as a rule, active = well fitted curve in the direction sought with a large enough effect; inconclusive = small, poorly fitted or top-dose-only effect, or another doubt; inactive = no such curve, though single readings can be large; an effect the other way counts as inactive or inconclusive.

How the values were obtained:
[1] = Primary qHTS for inhibitors of nuclear receptor binding SET domain protein 2 (NSD2) in an RCH-ACV wild type WT cells (2C) (AID 1645877); note: nearly all actives have a fitted effect of over 70% in size; note: potency is the fitted concentration of half-maximal effect
[2] = target: Glutathione peroxidase 1 (Homo sapiens) (UniProt P07203); assay: Primary qHTS Assay for Inhibitors of Recombinant Selenoprotein Glutathione Peroxidase 1 (GPX1) (AID 1845191); note: nearly all actives have a fitted effect of over 65% in size
In short: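 GPX1 10 nM, GR 100 nM, GSH 1 mM, NADPH 0.5 mM, CHP 0.5 mM (final). 30-min cpd preincubation, RT. Ex340/Em450 read t=0, t=15 min.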

[3] = system: CAOV3; assay: Primary qHTS to identify gynecologic anti-cancer compounds using libraries of approved drugs and bioactive compounds (AID 1345084); settings: Gynecologic cancer cell panel viability, ATPlite luminescence, 48 h; series mostly up to 57.5 µM; note: nearly all actives have a fitted effect of over 55% in size; note: potency is the fitted concentration of half-maximal effect; for activity change, negative = cytotoxicity: % is set by controls: 0 for no effect and ±100 for the full control effect
In short: (§1)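 Cell viability after 48 h drug treatment, ATPlite luminescence readout; five doses.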

[4] = system: JEG-3; assay: as above; settings: Gynecologic cancer cell panel viability, ATPlite luminescence, 48 h; series mostly up to 57.5 µM
In short: as §1

[5] = system: Zika virus NS2B-NS3 protease (unlinked complex); assay: Primary screen GU Rhodamine qHTS for Zika virus inhibitors: Unlinked NS2B-NS3 protease assay (AID 1347159); note: nearly all actives have a fitted effect of over 60% in size; note: potency is the fitted concentration of half-maximal effect; for activity change, negative = inhibition: % is set by controls: 0 for no effect and ±100 for the full control effect
In short: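 In dose–response format, inhibition of unlinked protease (25 nM) was measured with 1.5 microM bis-peptide Rhodamine110 substrate. Aprotinin served as the intraplate control.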

[6] = target: Cytochrome P450 2D6 (Homo sapiens) (UniProt P10635); assay: Cytochrome P450 family 2 subfamily D member 6 (CYP2D6) small molecule antagonists: luciferase biochemical (cell-free) qHTS assay (AID 1645840; active = well fitted curve in the direction sought with a large enough effect in the repeat runs; an effect the other way counts as inactive or inconclusive; note: potency is the fitted concentration of half-maximal effect; nearly all actives have a fitted effect of over 55% in size)
In short: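 P450-Glo CYP2D6 system: proluciferin substrate converted by enzyme to luciferin, read by luminescence proportional to activity. Enzyme-substrate mix with compound 10 min at room temperature, then NADPH regeneration 1 h before detection reagent.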

[7] = target: Catechol O-methyltransferase (Homo sapiens) (UniProt P21964); assay: Confirmatory Screen for Target Class Profiling of Small Molecule Inhibitors of Methyltransferases (AID 1745852; calls by dose curve; for activity change, negative = inhibition: % is set by controls: 0 for no effect and ±100 for the full control effect); settings: MTase-Glo luminescence, SAH detection, recombinant enzyme; measured here: COMT max response; stronger effect = lower value
[8] = target: Guanidinoacetate N-methyltransferase (Homo sapiens) (UniProt Q14353); assay: as above; settings: activity change, negative = inhibition: at 57.3 µM (top of the series) unless noted
[9] = target: Nicotinamide N-methyltransferase (Homo sapiens) (UniProt P40261); assay: as above; settings: MTase-Glo luminescence, SAH detection, recombinant enzyme; measured here: NNMT max response; stronger effect = lower value
[10] = target: Phenylethanolamine N-methyltransferase (Homo sapiens) (UniProt P11086); assay: as above; settings: MTase-Glo luminescence, SAH detection, recombinant enzyme; measured here: PNMT max response; stronger effect = lower value
[11] = system: KB-3-1; assay: Cytotoxic Profiling of Annotated Libraries Using Quantitative High-Throughput Screening (AID 1296008); settings: Five cell lines viability, CellTiter-Glo ATP luminescence, 48-72 h; max response: stronger effect = lower value; note: nearly all actives have a fitted effect of over 60% in size; note: potency is the fitted concentration of half-maximal effect
In short: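 Compounds were pin-transferred onto cells and incubated 48 or 72 hr at 37 degree Celsius, 95% humidity. CellTiter-Glo was added, plates sat 10 min at room temperature, then ATP-coupled luminescence was imaged as the viability read-out.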

[12] = system: HeLa; assay: Primary qHTS to identify gynecologic anti-cancer compounds using libraries of approved drugs and bioactive compounds (AID 1345084); settings: Gynecologic cancer cell panel viability, ATPlite luminescence, 48 h; series mostly up to 57.5 µM; note: nearly all actives have a fitted effect of over 55% in size; note: potency is the fitted concentration of half-maximal effect; for activity change, negative = cytotoxicity: % is set by controls: 0 for no effect and ±100 for the full control effect
In short: as §1

[13] = system: SKOV3; assay: as above; settings: Gynecologic cancer cell panel viability, ATPlite luminescence, 48 h; series mostly up to 57.5 µM
In short: as §1

[14] = Primary fluorescence-based thiol-reactive (MSTI) qHTS assay for identification of artifact compounds. (AID 1845221); note: nearly all actives have a fitted effect of over 65% in size; note: potency is the fitted concentration of half-maximal effect;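 for activity change, negative = thiol reactive: thiol-reactive compounds lower the probe fluorescence signal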
In short: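 Probe: MSTI 4 uM, PBS pH 7.4, 2% DMSO. Incubation 1 h, RT, light-protected. Readout fluorescence 525/598 nm.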

[15] = system: CRL-7250; assay: qHTS assay to identify novel small-molecules to repurpose for Merkel cell carcinoma treatment (AID 1296009); settings: MCC and control cell lines, CellTiter-Glo viability, 72 h; series mostly up to 92 µM; note: nearly all actives have a fitted effect of over 60% in size
In short: (§2)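 Luminescence from CellTiter-Glo, read 10 min after addition at room temperature, reported viability following a 72 hr, 37 degree celsius treatment with NPC or MIPE compounds in titration; values normalized to plate controls.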

[16] = system: HACAT; assay: as above; settings: MCC and control cell lines, CellTiter-Glo viability, 72 h; at 44.8 µM (top of the series) unless noted
In short: as §2

[17] = system: NIH3T3; assay: as above; settings: MCC and control cell lines, CellTiter-Glo viability, 72 h; at 44.8 µM (top of the series) unless noted
In short: as §2

[18] = Cytotoxicity counterscreen for inhibitors of SARS-CoV-2 cell entry (AID 1645845; calls by dose curve; note: nearly all actives have a fitted effect of over 50% in size)
In short: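 After a 15 min room-temperature ATPLite 1step step, luminescence reflected ATP remaining in HEK293-ACE2 cells exposed to compound for 1 h plus 48 h at 37 C, with percent activity set by cell and no-cell controls.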

[19] = P-glycoprotein substrates identified in KB-3-1 adenocarcinoma cell line, qHTS therapeutic library screen (AID 1346986); note: nearly all actives have a fitted effect of over 60% in size
In short: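 Using luminescence to quantify ATP, parental and P-gp-overexpressing KB cells were compared after 72 h compound titration. KB-8-5-11 was also run with the P-gp inhibitor tariquidar.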

Cytochrome P450 2D6 (Homo sapiens), sequence (P10635 whole entry, looked up): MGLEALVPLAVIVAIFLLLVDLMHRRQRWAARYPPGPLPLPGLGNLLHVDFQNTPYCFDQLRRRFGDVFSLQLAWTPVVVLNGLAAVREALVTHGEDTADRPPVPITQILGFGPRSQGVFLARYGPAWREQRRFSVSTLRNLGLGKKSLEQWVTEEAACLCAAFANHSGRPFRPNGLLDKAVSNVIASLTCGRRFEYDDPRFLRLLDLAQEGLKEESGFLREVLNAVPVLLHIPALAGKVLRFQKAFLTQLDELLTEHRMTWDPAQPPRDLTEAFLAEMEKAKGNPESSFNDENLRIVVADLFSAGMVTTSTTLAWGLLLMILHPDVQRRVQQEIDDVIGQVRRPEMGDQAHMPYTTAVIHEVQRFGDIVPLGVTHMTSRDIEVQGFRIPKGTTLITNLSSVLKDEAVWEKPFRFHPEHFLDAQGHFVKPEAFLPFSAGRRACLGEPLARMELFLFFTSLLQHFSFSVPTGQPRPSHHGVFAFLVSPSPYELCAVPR
Glutathione peroxidase 1 (Homo sapiens), sequence (P07203 whole entry, looked up): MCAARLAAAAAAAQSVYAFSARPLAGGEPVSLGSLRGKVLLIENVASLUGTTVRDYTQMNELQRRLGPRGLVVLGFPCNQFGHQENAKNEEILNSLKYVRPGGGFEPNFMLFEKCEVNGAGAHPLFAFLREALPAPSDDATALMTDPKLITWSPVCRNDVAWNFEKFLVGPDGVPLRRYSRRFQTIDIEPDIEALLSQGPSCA
Phenylethanolamine N-methyltransferase (Homo sapiens), sequence (P11086 whole entry, looked up): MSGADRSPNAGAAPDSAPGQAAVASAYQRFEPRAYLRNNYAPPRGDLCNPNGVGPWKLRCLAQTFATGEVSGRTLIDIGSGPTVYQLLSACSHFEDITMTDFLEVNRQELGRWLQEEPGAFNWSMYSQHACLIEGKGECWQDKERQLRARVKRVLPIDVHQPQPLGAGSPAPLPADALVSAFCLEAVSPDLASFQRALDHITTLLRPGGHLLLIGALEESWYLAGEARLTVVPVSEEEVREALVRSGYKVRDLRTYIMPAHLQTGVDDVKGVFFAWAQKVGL
Catechol O-methyltransferase (Homo sapiens), sequence (P21964 whole entry, looked up): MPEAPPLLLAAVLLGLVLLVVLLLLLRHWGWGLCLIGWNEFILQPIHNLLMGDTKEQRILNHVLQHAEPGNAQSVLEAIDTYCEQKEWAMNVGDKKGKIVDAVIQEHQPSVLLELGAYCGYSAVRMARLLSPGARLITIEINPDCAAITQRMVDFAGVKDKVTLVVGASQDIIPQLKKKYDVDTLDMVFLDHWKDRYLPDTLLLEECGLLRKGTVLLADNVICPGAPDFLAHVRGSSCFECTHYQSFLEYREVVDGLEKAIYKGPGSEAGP
Nicotinamide N-methyltransferase (Homo sapiens), sequence (P40261 whole entry, looked up): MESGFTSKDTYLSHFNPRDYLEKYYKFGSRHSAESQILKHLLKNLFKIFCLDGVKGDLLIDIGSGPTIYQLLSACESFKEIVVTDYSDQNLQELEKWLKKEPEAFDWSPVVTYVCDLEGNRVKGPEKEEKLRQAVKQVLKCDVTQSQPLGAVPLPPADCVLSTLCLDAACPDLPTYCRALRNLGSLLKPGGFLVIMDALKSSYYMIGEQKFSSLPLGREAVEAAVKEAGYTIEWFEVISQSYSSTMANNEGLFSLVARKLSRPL

C[C@]12CC[C@H](O[C@@H]3O[C@H](CO)[C@@H](O)[C@H](O)[C@H]3O[C@@H]3O[C@H](CO)[C@@H](O)[C@H](O)[C@H]3O)CC1=CC[C@@H]1[C@@H]2CC[C@]2(C)[C@@H](C3=CC(=O)OC3)CC[C@]12O
active: Potency [1] 4.3 µM
inactive: Potency [2] | Potency [3] | Potency [4]

Fc1cc(F)c2c(c1)C1C=CCC1C(c1cccnc1)N2 (stereo not drawn)
-6.05%: activity [9]
-0.484%: activity [7]
0.0443%: activity change, negative = inhibition [8]
inactive: Potency [5]
active: Potency [6] 23.9 µM | Potency [1] 16.3 µM | Potency [11] 4.61 µM | Potency [12] 10 µM | Potency [13] 11.2 µM
-0.468%: activity [10]

COc1cc(O)c2c(c1)CCC[C@@H](O)[C@H](O)C(=O)/C=C\C[C@H](C)OC2=O
active: Potency [1] 4.5 µM
inactive: Potency [5] | Potency [14]

COC1CCCC(C)OC(=O)Cc2cc(O)cc(O)c2C(=O)C1 (stereo not drawn)
active: Potency [1] 3.19 µM | Potency [11] 4.04 µM
inactive: Potency [5] | Potency [2] | Potency [3]

COC1CC(O[C@H]2CC[C@@]3(C)C(CCC4C3CC[C@]3(C)C(C5=CC(=O)OC5)CCC43O)C2)OC(C)C1OC1OC(COC2OC(CO)C(O)C(O)C2O)C(O)C(O)C1O (stereo partly drawn)
active: Potency [1] 1.73 µM | Potency [11] 2.76 µM | Potency [12] 2.82 µM | Potency [13] 3.16 µM
inactive: Potency [2] | activity change, negative = thiol reactive [14] 0.284% [at 11.5 µM]

CC[C@H](O)[C@@H](C)[C@H]1O[C@@H]1C[C@H](C)/C=C/C=C(\C)[C@H]1OC(=O)C[C@H](O)CC[C@@](C)(O)[C@@H](OC(C)=O)/C=C/[C@@H]1C
inactive: Potency [5] | Potency [1] | Potency [2] | Potency [4]
active: Potency [11] 0.0052 µM

CC(=O)OC[C@]12[C@H](OC(C)=O)C(=O)[C@@H]3[C@@H](O)[C@@]14O[C@@]3(C)COC(=O)c1cccnc1[C@@H](C)[C@H](C)C(=O)O[C@@H]([C@H](OC(C)=O)[C@@H]2OC(C)=O)[C@]4(C)O
inactive: Potency [5] | Potency [14] | max response [11] 7.87% | Potency [15] | outcome [16] inactive [at 17.4 µM] | Potency [3] | Potency [12] | Potency [4] | Potency [13]

Cc1ccc2c(c1)[C@H]1CN(C)CC[C@H]1N2C(=O)CSc1nnnn1-c1ccc(Cl)cc1
active: Potency [6] 10.7 µM
inactive: Potency [1] | Potency [2] | Potency [14] | max response [11] -5.2% | outcome [16] | outcome [17] | Potency [3] | Potency [12] | Potency [4] | Potency [13]

CCCCCCC1C(=O)O[C@H](C)[C@H](NC(=O)c2cccc(NC=O)c2O)C(=O)O[C@@H](C)[C@@H]1OC(=O)CC(C)C (stereo partly drawn)
active: Potency [5] 6.31 µM | Potency [14] 1.89 µM | Potency [3] 3.16 µM | Potency [13] 0.794 µM
inactive: Potency [4]

CC(C)[C@H]1OC(=O)[C@H](Cc2ccccc2)N(C)C(=O)[C@@H](C(C)C)OC(=O)[C@H](Cc2ccccc2)N(C)C(=O)[C@@H](C(C)C)OC(=O)[C@H](Cc2ccccc2)N(C)C1=O
inactive: Potency [14] | Potency [3] | Potency [4]
active: Potency [1] 4.83 µM

CC1=CC2OC3CC(O)[C@](C)([C@@]2(C)C(O)C1=O)[C@]31CO1 (stereo partly drawn)
active: Potency [1] 4.09 µM | Potency [11] 7.31 µM
inactive: Potency [5] | Potency [2] | Potency [14] | Potency [3] | Potency [4]

CN1CCC2=C(C1)c1ccccc1Cc1ccccc12
inactive: Potency [5] | Potency [18] | Potency [2] | Potency [14] | max response [11] -19% | Potency [15] | outcome [16] | Potency [3] | Potency [12] | Potency [4] | Potency [13]
active: Potency [6] 0.477 µM

CC1=CC(=O)[C@@H](O)[C@@]2(C)C1C[C@H]1OC(=O)[C@H](O)[C@@]3(O)[C@@H](C)[C@@H](O)[C@H](O)C2[C@@]13C (stereo partly drawn)
active: Potency [1] 1.01 µM | Potency [11] 6.4 µM
inactive: Potency [5] | Potency [2] | Potency [4]

C[C@@H]1O[C@@H](OC2CCC3(C=O)C(CCC4C3CCC3(C)C(C5=CC(=O)OC5)C(O)CC43O)C2)[C@H](O)[C@H](O)[C@H]1O[C@@H]1O[C@H](CO)[C@@H](O)[C@H](O)[C@H]1O (stereo partly drawn)
active: Potency [1] 4.83 µM | Potency [13] 11.2 µM
inactive: Potency [2]

c1ccc([C@@H]2C[C@H]2NC2CCNCC2)cc1
active: Potency [6] 10.7 µM
inactive: Potency [5] | Potency [2] | Potency [14] | max response [11] -11.5% | Potency [3] | Potency [4] | Potency [13]

C/C=C(\C)C(=O)OC1CC2C(CC=C3CC(OC4CC(OC)C(OC5CC(OC)C(OC6CC(OC)C(OC7CC(OC)C(O)C(C)O7)C(C)O6)C(C)O5)C(C)O4)CCC32C)C2(O)CCC(C(C)=O)C12C (stereo not drawn)
inactive: outcome [19] inactive [at 9.29 µM] | Potency [5] | Potency [2] | activity change, negative = thiol reactive [14] 0.247% [at 11.5 µM] | outcome [11] | outcome [16] inactive [at 9.27 µM] | outcome [17] inactive [at 9.27 µM] | activity change, negative = cytotoxicity [3] 3.23% [at 11.6 µM] | activity change, negative = cytotoxicity [12] 9.98% [at 11.6 µM] | activity change, negative = cytotoxicity [4] -3.8% [at 11.6 µM] | activity change, negative = cytotoxicity [13] -3.35% [at 11.6 µM]

CN1Cc2c(ccc3c2OCO3)[C@@H]2[C@H]1c1cc3c(cc1C[C@@H]2O)OCO3
inactive: Potency [5] | Potency [14]
active: Potency [12] 3.16 µM

C[C@]12CC[C@H](O)C[C@@H]1CC[C@@H]1[C@@H]2CC[C@]2(C)[C@@H](C3=CC(=O)OC3)CC[C@]12O
active: Potency [1] 4.5 µM
inactive: Potency [5] | Potency [2] | Potency [4]

CCOc1ccc(Oc2ccc(OCc3cc(F)ccc3F)cc2)c(N)c1
inactive: Potency [5] | Potency [2] | max response [11] -0.382% | Potency [15] | Potency [3] | Potency [12] | Potency [4] | Potency [13]
